57 molecules from the supplement of paper PMC7724964 can be followed below.

Experiment in all cases: phage ELISA signal ratio (GST-PRM binding over GST background); higher = stronger binding of peptide-phage to the PRM
Assay [1] concerns the target WDR5 20-334 WD40 (domain begin residue: 20, domain end residue: 334), P61964. The method, boiled down:
(§1)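 Approximately 48 individual clones from selection rounds 4 and 5 were tested by phage ELISA, and those scoring positive were sequenced. They came from five rounds of selecting an M13 phage library of randomized, cysteine-free, glycine-flanked hexadecapeptides on the gene-8 major coat protein against human peptide recognition domains fused to the C-terminus of glutathione S-transferase (GST) in 96-well plates. Each figure in the table is the ELISA signal on the GST-domain fusion relative to the signal on GST alone.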

Assay [2] has as its target T1, VCL 1-259 Vinculin (domain begin residue: 1, domain end residue: 259), P18206.
T1 chain: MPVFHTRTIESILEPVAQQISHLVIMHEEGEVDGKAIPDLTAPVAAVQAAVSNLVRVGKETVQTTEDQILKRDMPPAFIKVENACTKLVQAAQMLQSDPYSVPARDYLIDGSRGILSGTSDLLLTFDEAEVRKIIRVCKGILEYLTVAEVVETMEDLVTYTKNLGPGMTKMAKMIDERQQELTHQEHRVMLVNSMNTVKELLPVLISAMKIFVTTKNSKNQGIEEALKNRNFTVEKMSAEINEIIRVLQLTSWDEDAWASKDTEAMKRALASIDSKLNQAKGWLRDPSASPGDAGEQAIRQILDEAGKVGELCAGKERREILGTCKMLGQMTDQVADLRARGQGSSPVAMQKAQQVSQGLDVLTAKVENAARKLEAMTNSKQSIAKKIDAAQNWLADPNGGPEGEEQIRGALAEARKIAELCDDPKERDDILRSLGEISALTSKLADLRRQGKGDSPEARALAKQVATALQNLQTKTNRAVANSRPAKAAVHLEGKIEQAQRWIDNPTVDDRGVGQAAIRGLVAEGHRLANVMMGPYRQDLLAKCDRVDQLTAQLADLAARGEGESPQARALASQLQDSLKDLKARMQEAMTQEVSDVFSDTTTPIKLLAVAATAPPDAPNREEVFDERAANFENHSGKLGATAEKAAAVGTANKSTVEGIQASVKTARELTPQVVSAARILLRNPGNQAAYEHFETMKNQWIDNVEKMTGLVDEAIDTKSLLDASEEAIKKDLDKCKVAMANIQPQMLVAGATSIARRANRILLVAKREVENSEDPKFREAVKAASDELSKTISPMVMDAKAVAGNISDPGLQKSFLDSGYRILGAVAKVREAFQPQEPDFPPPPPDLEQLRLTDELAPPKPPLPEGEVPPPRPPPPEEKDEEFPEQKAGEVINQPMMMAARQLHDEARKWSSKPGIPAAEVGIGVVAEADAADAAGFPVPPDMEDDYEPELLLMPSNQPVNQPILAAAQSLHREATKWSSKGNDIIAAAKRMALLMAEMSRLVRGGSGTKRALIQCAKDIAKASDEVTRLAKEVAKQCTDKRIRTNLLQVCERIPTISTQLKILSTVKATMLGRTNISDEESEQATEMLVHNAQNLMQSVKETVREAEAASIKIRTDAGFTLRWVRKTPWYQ
An outline of the steps: as §1

The target of assay [3] is VASP 1-114 WH1 (domain begin residue: 1, domain end residue: 114), P50552. The method, boiled down:
as §1

Assay [4] deals with T2, WDR74 1-387 WD40 (domain begin residue: 1, domain end residue: 387), Q6RFH5.
T2 chain: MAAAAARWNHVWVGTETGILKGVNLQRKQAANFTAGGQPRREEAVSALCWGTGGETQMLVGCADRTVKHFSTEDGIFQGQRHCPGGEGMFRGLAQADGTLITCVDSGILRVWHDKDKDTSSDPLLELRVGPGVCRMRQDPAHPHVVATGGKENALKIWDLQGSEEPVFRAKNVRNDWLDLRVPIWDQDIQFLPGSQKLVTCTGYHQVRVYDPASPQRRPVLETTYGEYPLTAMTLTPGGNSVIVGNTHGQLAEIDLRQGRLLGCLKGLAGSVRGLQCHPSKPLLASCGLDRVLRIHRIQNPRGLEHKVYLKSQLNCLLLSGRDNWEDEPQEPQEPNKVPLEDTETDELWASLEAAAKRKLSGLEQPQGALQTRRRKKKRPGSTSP
An outline of the steps:
as §1

Chain of VASP 1-114 WH1 (domain begin residue: 1, domain end residue: 114), P50552 (P50552 whole entry): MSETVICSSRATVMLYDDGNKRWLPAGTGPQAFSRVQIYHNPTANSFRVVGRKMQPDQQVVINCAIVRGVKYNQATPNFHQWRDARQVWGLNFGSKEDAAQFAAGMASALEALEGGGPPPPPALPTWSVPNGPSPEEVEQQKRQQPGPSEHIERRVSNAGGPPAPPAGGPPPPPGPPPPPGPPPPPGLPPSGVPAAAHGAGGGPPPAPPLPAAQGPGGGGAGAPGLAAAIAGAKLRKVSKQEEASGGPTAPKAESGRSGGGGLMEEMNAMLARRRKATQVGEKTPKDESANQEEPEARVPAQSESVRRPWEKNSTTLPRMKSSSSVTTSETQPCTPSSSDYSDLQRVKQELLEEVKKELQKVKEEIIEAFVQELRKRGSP

GRWVPVQDVPRFEIED: the “phage ELISA signal ratio” value in assay [1] worked out at 19.

Turning to YWDAGEVMAQIIQSAH, in assay [2], the “phage ELISA signal ratio” value came out at 11.9. Take NLETWAWPPWPQEFND: the “phage ELISA signal ratio” value in assay [3] turned out to be 23.3. As to ETQDPPEVRQYTMVSR, in assay [1], the “phage ELISA signal ratio” value worked out at 13.8. Turning to FELAGRWEPLMMYEWV, the “phage ELISA signal ratio” value in assay [1] worked out at 12.8. Still for that read-out and setting: for SARTGYDNYLKPSSQQ the value was 22. TAHDWIDEWLVQAMLQ: the “phage ELISA signal ratio” value in assay [2] came to 20.3. Consider AARTHAQEYHKGIMAS, for which the “phage ELISA signal ratio” value in assay [1] turned out to be 21.6. Still for that read-out and setting: for KKPVPMRWEHTYTETM the value was 20.2; for PEQERINRKTYQMVSR, 13. With SARTSHWVPMEWNHLQ, the “phage ELISA signal ratio” value in assay [1] was found to be 14. As for QMIEFWTEEEIMHWVH, in assay [2], the “phage ELISA signal ratio” value stood at 13.6. In the case of QIWSLWVEGMMYQPDN, the “phage ELISA signal ratio” value in assay [4] was found to be 2.75. Regarding HEIWETDWQWIIDQAY, the “phage ELISA signal ratio” value in assay [2] worked out at 20.4.

Regarding DNWYWEAWDAAFLTNG, in assay [2], the “phage ELISA signal ratio” value stood at 20.4. As for IKETAHMDERPKMISR, the “phage ELISA signal ratio” value in assay [1] amounted to 15.8. WDPQADWQEQVQYWLV: the “phage ELISA signal ratio” value in assay [2] is 20.4. Regarding DMWAMWHEWVEQEPQD, in assay [4], the “phage ELISA signal ratio” value was 2.88.

Consider PRYKPHNRTEPVPLMA, for which the “phage ELISA signal ratio” value in assay [1] came to 18.7. Same read-out and setting: for RTEPYVHQQPTPQAPA the value was 12.4. As for NWDIWPDWPPTQSVMW, in assay [3], the “phage ELISA signal ratio” value is 5.89. For DNFENWIENWLLEYNG, in assay [2], the “phage ELISA signal ratio” value is 9.78. GRWVPWDQNVTTSDES: in assay [1], the “phage ELISA signal ratio” value is 23.4. On the same count and under the same terms, for RTEPYQWMKAAGFPTS the value was 9.24. Regarding EYHPRWGYIMAQASDS, in assay [1], the “phage ELISA signal ratio” value came to 11. On to LDMFWPEPPMFNREIP, for which the “phage ELISA signal ratio” value in assay [3] was 24.9. For the molecule LTGEIWDAEKVIHYVM, the “phage ELISA signal ratio” value in assay [2] worked out at 11.1. On to VPSLVMPQDQPVMVSR, for which the “phage ELISA signal ratio” value in assay [1] came to 12.8. As for WWEQDQDWEEFVNAIE, in assay [2], the “phage ELISA signal ratio” value was found to be 16.9. Same read-out and setting: for FDTPLWEQAMWEALGE the value was 13.2; for FPQMWQSPDFWEDWLL, 12.6. Consider QQVFQDHSNHQMMISR, for which, in assay [1], the “phage ELISA signal ratio” value was determined as 14. VDDQEWPNMEMLLGIV: the “phage ELISA signal ratio” value in assay [2] came to 17.4.

For the molecule LWDWTPETEQWFQEIV, the “phage ELISA signal ratio” value in assay [2] is 13.5.

Regarding WPPAPPTEQHRQMWAK, in assay [3], the “phage ELISA signal ratio” value stood at 7.1. On to RTDPEQYQRTMMVPRG, for which, in assay [1], the “phage ELISA signal ratio” value was determined as 12.1. Still for that read-out and setting: for NARTDAWWSQQSLQQH the value was 9.86.

As to NTVEWQDMEGHLLGIV, the “phage ELISA signal ratio” value in assay [2] was 15.3. Regarding ARTWYMHQQEAMADQK, the “phage ELISA signal ratio” value in assay [1] worked out at 26.3.

Regarding VEFWWSDTSARTLPFK, the “phage ELISA signal ratio” value in assay [1] is 9.42. Regarding HPQEWSAEEIMVGILY, the “phage ELISA signal ratio” value in assay [2] stood at 14.1.

Take QRTMAWKSENHLMPHS: in assay [1], the “phage ELISA signal ratio” value is 16.4. For WHWPELQDLMSIGMDE, the “phage ELISA signal ratio” value in assay [4] amounted to 2.99. Take APVVHDFDAYKMLMQL: the “phage ELISA signal ratio” value in assay [2] is 17.2. RWEPHAWQADQVEATK: in assay [1], the “phage ELISA signal ratio” value is 14. For SDDWFFDLTHSIISTD, in assay [2], the “phage ELISA signal ratio” value was 18.4.

Regarding GAARTQGVEWHSQHSH, the “phage ELISA signal ratio” value in assay [1] was 14.9. For MMPTTEDGWEMWLAEL, in assay [2], the “phage ELISA signal ratio” value stood at 21.4.

Turning to STQKDNNWPLPPVMEE, the “phage ELISA signal ratio” value in assay [3] stood at 21.6. For the molecule AARTQWYLAAVAEQAP, the “phage ELISA signal ratio” value in assay [1] worked out at 12.9. For the molecule WPDDLDWGTWLETLPL, the “phage ELISA signal ratio” value in assay [2] was 13.3. For SARSEPYPSTNFTWTH, the “phage ELISA signal ratio” value in assay [1] turned out to be 25.7. As for QRTMAWKSEDHLMPQS, in assay [1], the “phage ELISA signal ratio” value came out at 14.9. As to LDSFWDAENVIRSIMI, the “phage ELISA signal ratio” value in assay [2] stood at 12.9.

For the molecule WGSEDTQYWLEYVNSV, in assay [2], the “phage ELISA signal ratio” value is 24.6. On the same count and under the same terms, to MPPWTEDAESWHMWLI belongs 14.8. For the molecule RTEYLNWQEHRTVSKE, the “phage ELISA signal ratio” value in assay [1] is 11.
